Screening results (PubChem BioAssay)
LDHA inh – qHTS assay for inhibitors of human lactate dehydrogenase; L-lactate dehydrogenase A chain (Homo sapiens), P00338; purified LDHA, NADH/diaphorase-resazurin fluorescence; active compounds read low; activity change, % (values are at about 110 or 230 µM); hit rate 0.15% among 480,000; AID 1347041, 2019; in the data active = activity change below about -30%; inconclusive = mostly about -25% to -30%;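 note: plate controls were DMSO wells for no effect and wells without enzyme for full effect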
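Enzyme activity of human lactate dehydrogenase 5 (2 nM; 0.06 mM NADH, 0.2 mM pyruvate, 5 min, RT) is measured via a resazurin/diaphorase fluorescence readout of residual NADH.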
PI5P4K alpha inh – qHTS for Inhibitors of phosphatidylinositol 5-phosphate 4-kinase (PI5P4K). max response, %. AID 652105, 2013. PI5P4Kalpha enzyme, ADP-Glo luminescence, 60 min; active compounds read low. Phosphatidylinositol 5-phosphate 4-kinase type-2 alpha (Homo sapiens), P48426. hit rate 1.2% among 330,000; active = max response of -50% or lower; inconclusive = between -30% and -50%; inactive = -30% or higher; note: value at the top dose of about 77 µM; % is set by controls: 0 for no effect and ±100 for the full control effect
Target sequence (P48426 whole entry, looked up): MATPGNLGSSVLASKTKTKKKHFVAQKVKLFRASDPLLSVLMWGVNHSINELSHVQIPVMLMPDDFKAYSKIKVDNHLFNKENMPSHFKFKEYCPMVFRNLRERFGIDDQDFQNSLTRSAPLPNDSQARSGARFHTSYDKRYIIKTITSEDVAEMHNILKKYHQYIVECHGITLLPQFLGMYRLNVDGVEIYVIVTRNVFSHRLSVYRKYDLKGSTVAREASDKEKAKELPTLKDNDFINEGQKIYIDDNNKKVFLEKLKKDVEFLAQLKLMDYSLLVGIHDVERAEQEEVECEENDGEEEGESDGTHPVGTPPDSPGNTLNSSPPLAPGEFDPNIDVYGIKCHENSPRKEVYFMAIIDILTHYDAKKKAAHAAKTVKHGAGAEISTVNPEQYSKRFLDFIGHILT
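Quantitative HTS of the MLSMR library against PI5P4Kalpha with substrate. ATP added last at 5 microM final; room temperature, 60 minutes. Remaining ATP depleted, ADP converted and read as luminescence.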
PI4K2A block – qHTS for small molecular inhibitors of PI4K2A; Phosphatidylinositol 4-kinase type 2-alpha (Homo sapiens), Q9BTU6; purified PI4K2A, ADP-Glo luminescence, 1 h; active compounds read low; activity change, negative = inhibition, % at 76.9 µM; hit rate 0.13% among 420,000; in the data active = activity change below about -50%; inconclusive = mostly about -30% to -49%;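 note: -100% = wells without enzyme as full effect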
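In this quantitative HTS, ADP production by PI4K2A was quantified luminescently after 1 h at ambient temperature; 100 microM adenosine served as plate-quality control.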
DRD3 agonist – qHTS of D3 Dopamine Receptor Agonist: qHTS; max activation, %; D3R DiscoveRx beta-arrestin cells, luminescence, 90 min; hit rate 0.58% among 410,000; D(3) dopamine receptor (Homo sapiens), P35462; in the data active = max activation above about 30%; note: 0% is about no effect
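Agonist mode: compounds and dopamine controls were applied to plated cells for 90 min at 37 degrees C after an overnight attachment at 1500 cells/well. Luminescent read-out followed 30 - 60 minutes at room temperature with DiscoveRx detection reagent.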
DRD3 antagonist – qHTS of D3 Dopamine Receptor Antagonist: qHTS | D3R cells, DiscoveRx beta-arrestin luminescence, antagonist mode; active compounds read low | hit rate 2.5% among 360,000 | D(3) dopamine receptor (Homo sapiens), P35462 | max response, negative = inhibition, %; in the data active = max response below about -50%; inconclusive = no clear call, values can overlap the other calls; note: % is set by controls: 0 for no effect and ±100 for the full control effect
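Cells plated overnight at 1500 cells/well, then exposed to library compounds with dopamine controls for 90 minutes at 37 degrees C. DiscoveRx reagent added for 30–60 minutes at room temperature; luminescence read, quantitative HTS format.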
An asterisk follows results filed as active; ? = inconclusive; . = no result shown. Shown are actives, neighbours in structure and some others; about 3.3% of the full set was active somewhere.

SMILES	LDHA inh	PI5P4K alpha inh	PI4K2A block	DRD3 agonist	DRD3 antagonist
COc1ccc(NC(=O)Cn2ncc(Cl)c(Cl)c2=O)cc1S(=O)(=O)N1CCOCC1	-2	-78*	?	3	0
O=C(NCCN1CCOCC1)c1cc(-c2ccccc2)nc2ccccc12	-9	-3	5	-18	?
Cc1ccc(C(=O)NCCC(=O)N2CCCC2)c(C)c1	2	.	.	.	.
CSCCC(NS(=O)(=O)c1ccccc1)C(=O)OCc1cc(=O)oc2cc(O)ccc12 (configuration not stated)	4	-2	-7	-1	-52*
Cc1cc2c(c(SCC(=O)Nc3ccccc3)n1)C(=O)OC2	-37*	.	.	.	.
Cc1cccc(OCCn2c(CCNC(=O)C3CCCCC3)nc3ccccc32)c1	-14	.	.	.	.
Cc1cnc(NC(=O)Cn2ccc3c(Br)cccc32)s1	-3	.	.	.	.
O=C(O)/C=C/C(=O)N1CCN(c2ccccc2F)CC1	-9	-8	4	-8	-70*
Cc1ccc(S(=O)(=O)N(CC(O)CN2CCCC2)c2ccccc2)cc1 (configuration not stated)	0	.	2	-25	?
CCCN1CCN(C(=O)Nc2ccc(OCC)cc2)CC1	-1	0	-1	0	2
O=C(CO/N=C1\CCCc2nonc21)Nc1ccc(Br)cc1	-6	-19	1	-6	-83*
CC(CN1CCCCC1)OC(=O)c1ccc(Cl)cc1 (configuration not stated)	2	-2	-13	-18	-56*
COc1ccc(NC(=O)c2cc(-c3ccccc3O)on2)cc1OC	7	.	.	.	.
CC1Sc2ccccc2N(CC(=O)N(C(C)C)C(C)C)C1=O (configuration not stated)	-9	4	0	-3	-70*
Oc1ccc(C[C@H]2CNC(=S)N2CC2CCCN2C[C@H](Cc2ccc(O)cc2)N2C[C@H](Cc3ccccc3)N(CC3CCCCC3)C2=S)cc1 (some centres not stated)	-1	-16	-4	-41	-64*
CNC(=O)/C=C(/O)c1ccccc1	-3	.	.	.	.
O=c1c2c(-c3ccco3)csc2nc(SCc2cn3cccnc3n2)n1-c1ccccc1	-2	-67*	-58*	-1	16
O=C(c1cc2ccccc2o1)N1CCN(S(=O)(=O)c2cccs2)CC1	-1	6	-9	10	-56*
CC(C(=O)Nc1ccccc1-c1ccccc1)N1CCN(C(=O)c2ccccc2)CC1 (configuration not stated)	1	0	1	0	-11
O=C(/C=C/c1ccco1)Nc1cccc2cccnc12	10	-82*	?	3	8
Cc1ccc(NC(=O)/C(C#N)=C/c2ccc(C)s2)c(C)c1	-1	9	-4	8	13
Cc1ccc(/C=C/C(=O)O)cc1S(=O)(=O)N1CCCc2ccccc21	-5	-90*	-2	2	-2
CCc1nc2ccc(C(=O)N3CCN(C(=O)c4ccco4)CC3)cn2c1N(C)Cc1cccs1	-14	5	0	2	72
CC(C)c1noc(CN2CCN(c3oc(C4CC4)nc3C#N)CC2)n1	-12	.	.	.	.
CC1CCCN(CCCCOc2cccc(Br)c2)C1 (configuration not stated)	-7	4	-2	-9	-83*
Cc1noc(C)c1COc1ccc(C(=O)O)cc1	0	4	1	33*	-16
CCC(C)Nc1nc(-c2ccncc2)nc2ccccc12 (configuration not stated)	7	.	.	.	.
O=[N+]([O-])c1cccc(CN2CCC(Cc3ccccc3)CC2)c1	-12	1	2	-14	-29
O=C1C(=C(c2ccccc2)N2CCOCC2)Cc2ccccc21	0	-8	3	-20	-125*
